Assay results from ChEMBL document CHEMBL3988442, “University of Dundee, Small-Polar-MMV Screening Library” (2021).

What follows are compounds tested against T1, Aspartate--tRNA(Asp/Asn) ligase (Mycobacterium tuberculosis (strain ATCC 25618 / H37Rv)) (UniProt P9WFW3) (assay: Assay for Asp RNA synthetase-1 from Mycobacterium tuberculosis). Settings: 30 µM.
T1 sequence (whole entry): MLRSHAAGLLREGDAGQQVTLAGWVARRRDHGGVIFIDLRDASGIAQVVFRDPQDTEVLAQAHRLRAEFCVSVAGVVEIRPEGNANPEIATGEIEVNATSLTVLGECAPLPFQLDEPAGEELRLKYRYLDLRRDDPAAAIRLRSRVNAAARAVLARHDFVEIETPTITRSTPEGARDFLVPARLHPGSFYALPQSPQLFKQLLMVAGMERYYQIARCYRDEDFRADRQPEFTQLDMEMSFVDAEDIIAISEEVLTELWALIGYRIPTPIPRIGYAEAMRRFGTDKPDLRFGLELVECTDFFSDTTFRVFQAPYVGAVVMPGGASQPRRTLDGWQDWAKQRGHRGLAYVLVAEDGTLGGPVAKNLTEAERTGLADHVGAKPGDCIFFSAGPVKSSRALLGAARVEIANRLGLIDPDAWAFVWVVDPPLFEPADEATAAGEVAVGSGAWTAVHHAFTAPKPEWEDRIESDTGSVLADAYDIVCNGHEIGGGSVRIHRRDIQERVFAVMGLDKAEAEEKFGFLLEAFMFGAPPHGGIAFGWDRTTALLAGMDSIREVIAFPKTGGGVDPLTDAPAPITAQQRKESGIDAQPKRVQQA
Assay type: functional
Design: scale not given: direction of the effect not stated beside the values

Compound | Percent Effect [%]
Cc1ccc(C(=O)N2CCO[C@H]3[C@@H](OCc4ccccn4)CC[C@@H]32)o1 | 6.63
CCc1noc(C(C)N2CCN(c3ccc(C#N)cc3F)CC2)n1 (stereo not given) | 1.23
Cc1n[nH]c(C2CN(C(=O)Cn3ccccc3=O)CCO2)n1 (stereo not given) | -3.22
CC(C(=O)NCCCN1CCCCCC1=O)n1cncn1 (stereo not given) | 2.08
CN(CC1CC1)c1ccc2ccc(C(=O)NCCN3CCOCC3)cn12 | -0.228
CC(C)n1ccnc1CN1CCCN(C(=O)c2nccnc2N)CC1 | -6.9
Cc1nc(CN2C[C@@H]3CN(C(=O)c4ccnnc4)C[C@@H]3C2=O)cs1 | -3.71
CCc1nc(C2CCCN2CC(=O)Nc2c(C)nn(C)c2C)no1 (stereo not given) | 3.31
CCCNC(=O)Nc1cc2c(cc1SC)OCCO2 | -0.324
CC(C)NC(=O)Nc1ccc(CNCc2cccc(OC(F)F)c2)cc1 | 4.98
COc1ccc(Nc2nc3c(C)nn(C)c3c(=O)n2C)c(OC)c1 | 6.63
Cc1cc(NC(=O)N(CC2CCOC2)C2CC2)no1 (stereo not given) | -10.9
Cc1ccnc(OCC(=O)N2CCC(C(N)=O)CC2)n1 | -6.44
Cc1ccc(CN2CCC(c3nnc(CN4CCCCC4)n3C)CC2)o1 | -1.53
Cc1ccc(S(=O)(=O)NC(=O)c2c(C)noc2C(C)C)cc1C | 1.59
Cc1cc(C)n(-c2cncc(NCCNC(=O)CC3CCCC3)n2)n1 | 0.268
c1ncn(CC2CCCN2Cc2cn3ccsc3n2)n1 (stereo not given) | -3.37
CCc1ncc2c(n1)CN(CC(=O)NCCOc1ccccc1)CC2 | 2.89
COCCO[C@@H]1CCN(C(=O)c2ccc(C)o2)[C@@H]1Cc1cnn(C)c1 | 2.6
O=C(CC1CC1)N1CCC2(CC1)CN(c1ncccn1)CCO2 | -1.87

Compound | Percent Effect [%]
CC1CCN(C(=O)c2ccn(COc3ccc(F)cc3)n2)CC1 | 9.51
COc1ccc(C2=C(C)C(N3CCc4ccccc4C3)=NS2(=O)=O)cc1 | 2.67
COCC1Cn2nnc(-c3cnn(C)c3)c2CN1Cc1ccco1 (stereo not given) | 0.436
Cc1cnc(C(=O)N2CCCC(n3ccnc3C)C2)cn1 (stereo not given) | -3.23
O=C(NCCCOCC1CCCO1)c1cccnc1N1CCCC1 (stereo not given) | -1.51
O=C(Cc1cccc(F)c1)NCCNCc1cccc(O)c1 | 4.95
CCN1CC(C(=O)N2CCC(Oc3ccccc3Cl)CC2)CC1=O (stereo not given) | 2.64
COCC(=O)N1Cc2cn(C)nc2C(COc2cccnc2)C1 (stereo not given) | 0.598
CSc1cc2c(cc1NC(=O)NCC(C)(C)C(N)=O)OCCO2 | 0.408
O=C(c1cn(-c2ccccc2Cl)nn1)N1CCCSCC1 | 0.212
COCCn1ccc2cc(NC(C)=O)ccc21 | -5.18
N#Cc1ccccc1C(=O)N1C[C@H](CO)C[C@H](CN2CCCC2)C1 | -4.69
CN(Cc1ccc(F)cc1)CC1(O)CCCN(CC(C)(C)C)C1=O (stereo not given) | -0.167
CC(C)c1nc(C2CCCN(C(=O)Cc3cccnc3)C2)no1 (stereo not given) | -2.44
CCOc1nc2cccnc2n(CC(=O)NCCOC)c1=O | -2.81
Cc1ncc(S(C)(=O)=O)c(C2CCCNC2)n1 (stereo not given) | 0.276
Fc1ccc(CN2CCO[C@H]3[C@H](OCC4CC4)CC[C@@H]32)cc1 | -1.08
CC(C(=O)N1CCCC1)N1CCC(c2nccn2CC2CCC2)CC1 (stereo not given) | -1.49
O=C(NCc1ccoc1)NC1CCCN(c2ncccn2)C1 (stereo not given) | -2.64
O=C(NC1(c2cccc(F)c2)CCOCC1)c1ccoc1 | 2.05

The compounds below were run against Shiga toxin 2 (Escherichia coli O157:H7) (UniProt P09385+P09386) (assay: E. coli 0.157:H7 Shiga Toxin SOP - stx2 screening assay). Settings: 30 µM.
Assay type: functional
Design: scale not given: direction of the effect not stated beside the values

Compound | Percent Effect [%]
Cc1ccc(C(=O)N2CCO[C@H]3[C@@H](OCc4ccccn4)CC[C@@H]32)o1 | -6.16
CCc1noc(C(C)N2CCN(c3ccc(C#N)cc3F)CC2)n1 (stereo not given) | 8.4
Cc1n[nH]c(C2CN(C(=O)Cn3ccccc3=O)CCO2)n1 (stereo not given) | 10.2
CC(C(=O)NCCCN1CCCCCC1=O)n1cncn1 (stereo not given) | 20
CN(CC1CC1)c1ccc2ccc(C(=O)NCCN3CCOCC3)cn12 | -88.6
CC(C)n1ccnc1CN1CCCN(C(=O)c2nccnc2N)CC1 | -13.7
Cc1nc(CN2C[C@@H]3CN(C(=O)c4ccnnc4)C[C@@H]3C2=O)cs1 | -1.02
CCc1nc(C2CCCN2CC(=O)Nc2c(C)nn(C)c2C)no1 (stereo not given) | -7.62
CCCNC(=O)Nc1cc2c(cc1SC)OCCO2 | -0.581
CC(C)NC(=O)Nc1ccc(CNCc2cccc(OC(F)F)c2)cc1 | -103
COc1ccc(Nc2nc3c(C)nn(C)c3c(=O)n2C)c(OC)c1 | -34.2
Cc1cc(NC(=O)N(CC2CCOC2)C2CC2)no1 (stereo not given) | -2.82
Cc1ccnc(OCC(=O)N2CCC(C(N)=O)CC2)n1 | 1.84
Cc1ccc(CN2CCC(c3nnc(CN4CCCCC4)n3C)CC2)o1 | -7.9
Cc1ccc(S(=O)(=O)NC(=O)c2c(C)noc2C(C)C)cc1C | 8.34
Cc1cc(C)n(-c2cncc(NCCNC(=O)CC3CCCC3)n2)n1 | -15.9
c1ncn(CC2CCCN2Cc2cn3ccsc3n2)n1 (stereo not given) | -3.31
CCc1ncc2c(n1)CN(CC(=O)NCCOc1ccccc1)CC2 | 23.5
COCCO[C@@H]1CCN(C(=O)c2ccc(C)o2)[C@@H]1Cc1cnn(C)c1 | 2.85
O=C(CC1CC1)N1CCC2(CC1)CN(c1ncccn1)CCO2 | 5.46

Compound | Percent Effect [%]
CC1CCN(C(=O)c2ccn(COc3ccc(F)cc3)n2)CC1 | -44.1
COc1ccc(C2=C(C)C(N3CCc4ccccc4C3)=NS2(=O)=O)cc1 | -90
COCC1Cn2nnc(-c3cnn(C)c3)c2CN1Cc1ccco1 (stereo not given) | -1.07
Cc1cnc(C(=O)N2CCCC(n3ccnc3C)C2)cn1 (stereo not given) | -18.1
O=C(NCCCOCC1CCCO1)c1cccnc1N1CCCC1 (stereo not given) | -14.1
O=C(Cc1cccc(F)c1)NCCNCc1cccc(O)c1 | -12.7
CCN1CC(C(=O)N2CCC(Oc3ccccc3Cl)CC2)CC1=O (stereo not given) | -34.4
COCC(=O)N1Cc2cn(C)nc2C(COc2cccnc2)C1 (stereo not given) | -21.7
CSc1cc2c(cc1NC(=O)NCC(C)(C)C(N)=O)OCCO2 | -1.68
O=C(c1cn(-c2ccccc2Cl)nn1)N1CCCSCC1 | 5.41
COCCn1ccc2cc(NC(C)=O)ccc21 | -9.31
N#Cc1ccccc1C(=O)N1C[C@H](CO)C[C@H](CN2CCCC2)C1 | 0.715
CN(Cc1ccc(F)cc1)CC1(O)CCCN(CC(C)(C)C)C1=O (stereo not given) | 28.1
CC(C)c1nc(C2CCCN(C(=O)Cc3cccnc3)C2)no1 (stereo not given) | 23.6
CCOc1nc2cccnc2n(CC(=O)NCCOC)c1=O | -9.03
Cc1ncc(S(C)(=O)=O)c(C2CCCNC2)n1 (stereo not given) | -2.77
Fc1ccc(CN2CCO[C@H]3[C@H](OCC4CC4)CC[C@@H]32)cc1 | 3.83
CC(C(=O)N1CCCC1)N1CCC(c2nccn2CC2CCC2)CC1 (stereo not given) | -1.48
O=C(NCc1ccoc1)NC1CCCN(c2ncccn2)C1 (stereo not given) | 15.2
O=C(NC1(c2cccc(F)c2)CCOCC1)c1ccoc1 | -19.4
